From PubChem BioAssay (NCI) come the findings set out here.

Common to all, as to assay: NCI-60 one-dose screen, 48 h (100 = growth as untreated, 0 = no growth, -100 = all killed)
Assay [1] concerns RPMI-8226 leukemia. Conditions: 10 µM unless noted.
For assay [2], the system named is OVCAR-8 ovarian. Conditions: 10 µM unless noted.
For assay [3], the system named is OVCAR-5 ovarian. Conditions: 10 µM unless noted.
The subject of assay [4] is OVCAR-4 ovarian. Conditions: 10 µM unless noted.
The test system of assay [5] is SK-OV-3 ovarian. Conditions: 10 µM unless noted.
Assay [6] deals with IGROV1 ovarian. Conditions: 10 µM unless noted.
Assay [7] concerns OVCAR-3 ovarian. Conditions: 10 µM unless noted.
Assay [8] deals with HS 578T breast. Conditions: 10 µM unless noted.
Assay [9] concerns NCI/ADR-RES ovarian. Conditions: 10 µM unless noted.
Assay [10] relates to T-47D breast. Conditions: 10 µM unless noted.
The test system of assay [11] is BT-549 breast. Conditions: 10 µM unless noted.
Assay [12] deals with MDA-MB-435 melanoma. Conditions: 10 µM unless noted.
For assay [13], the system named is SW-620 colon. Conditions: 10 µM unless noted.
The test system of assay [14] is HCT-116 colon. Conditions: 10 µM unless noted.
In assay [15] the test system is HCC-2998 colon. Conditions: 10 µM unless noted.
The test system of assay [16] is KM12 colon. Conditions: 10 µM unless noted.
The subject of assay [17] is MCF7 breast. Conditions: 10 µM.

Molecules are shown by their SMILES. Compounds without any hit were thinned out: in the full panel of roughly 83,000, 20% have a hit.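 Single-concentration screen, 48 h exposure, 96-well plates. Endpoint: percent growth. Below 10 = active.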 A number with no mark means an inactive call. The source made the active and inactive calls.

For the molecule `O=C(/C=C/c1cccc(Cl)c1)OCc1ccc2cc1OCC#C/C=C\C#CCO2`, the growth in [1] is 83.8%; in assay [2] it was 98.2%; in [3], 108%; in [4], 95.6%; in assay [5], 105%; in assay [6] it was 92.2%. The growth in [7] was 116%; in assay [8], 101%; in assay [9] it was 96.8%; in assay [10], 84.8%; in assay [11], 102%; in assay [12] it was 106%. Further, the growth in [13] was 108%; in assay [14], 89%; in assay [15], 107%; in [16], 104%.

For the molecule `COc1cc(C2C3=C(COC3=O)N(CCO)c3cc4c(cc32)OCCO4)cc(OC)c1O` (configuration not stated), the growth in [1] was 32.4%; in assay [2], 27.4%; in [3] it was 87.4%; in assay [4], 40.3%; in [5] it was 24.5%; in assay [6], 27.1%. Moreover, the growth is -31% (active) in assay [7]; 21.9% in assay [8]; 82.9% in assay [9]; 33.4% in assay [10]; -3.23% (active) in assay [11]; -35.1% (active) in assay [12]. Also, the growth was 17.2% in assay [13], 12.8% in assay [14], -10.7% (active) in assay [15] and -15.3% (active) in assay [16].

On to `CC(=O)c1ccc(Cc2ccc(C(C)=O)s2)s1`, for which the growth in assay [1] was 95.2%; in assay [2], 107%; in [3] it was 100%; in assay [4] it was 96.5%; in [5] it was 109%; in assay [6], 96.1%. Besides, the growth was 100% in assay [7]; 109% in [8]; 106% in assay [9]; 96.7% in assay [10]; 110% in [11]; 107% in assay [12]. Besides, the growth in assay [13] is 103%; in assay [17], 85.1%; in assay [14], 103%; in assay [16], 95.2%.

Turning to `CCOC(=O)C1=C(C)c2ccc(OC)c(OC)c2C1`, the growth in assay [1] was 85.3%; in assay [2], 95.7%; in [3], 102%; in assay [4], 84.7%; in assay [5], 103%; in [6], 104%. Moreover, the growth in [7] is 117%; in assay [8], 120%; in assay [9] it was 101%; in [10] it was 78%; in assay [11], 108%; in assay [12] it was 112%. For the same molecule, the growth in assay [13] was 104%; in assay [14] it was 102%; in assay [16], 101%.

With `CSc1nc2c(c(=O)[nH]1)N=C1c3ccccc3C(=O)C1C(c1ccccc1)N2` (configuration not stated), the growth in assay [1] was 36.2%; in assay [2], 61.3%; in assay [3], 82.5%; in assay [4] it was 72.6%; in assay [5] it was 64.3%; in [6] it was 17.4%. Further, the growth was -12% (active) in [7]; 48.2% in [8]; 38.3% in assay [9]; 43.9% in [10]; 40% in assay [11]; 29.8% in assay [13]. Further, the growth was 17.3% in [17], 21.8% in [14], 53.1% in [15] and 28.1% in [16].

As for `COc1nc2c(c(=O)n1C)N=C1c3ccccc3C(=O)C1C(c1ccccc1)N2` (configuration not stated), the growth is 92% in assay [1]; 100% in assay [2]; 97.1% in assay [3]; 92.8% in assay [4]; 91.4% in assay [5]; 110% in assay [6]. The growth is 74.9% in [7]; 105% in [8]; 73.3% in [9]; 85.2% in assay [10]; 81.1% in assay [11]; 88.4% in [13]. The growth in assay [17] is 88.2%; in assay [14], 89.9%; in assay [15], 106%; in [16] it was 79.3%.

In the case of `CCCCCCc1cc2cc(-c3nc4ccccc4[nH]3)c(=Nc3ccccc3C)oc2cc1O`, the growth in assay [1] is -20.2% (active); in assay [2], 55.8%; in [3], 57.7%; in assay [4], 39.4%; in [5] it was 67%; in [6], 39.5%. Besides, the growth in assay [7] is 41.9%; in [8], 68.8%; in assay [9], 49.9%; in assay [10] it was 29%; in [11] it was 77.3%; in [13], 29.6%. Moreover, the growth in assay [17] is 17.5%; in [14], 19.2%; in [15] it was -78.2% (active); in assay [16], 36.4%.

For `COc1ccc(-c2nsc3c2NC(=O)CC3c2cccc(OC)c2)cc1` (configuration not stated), the growth in assay [1] is 12.1%; in [2], 45.9%; in assay [3] it was 52.9%; in [4], 39.9%; in [5], 14.2%; in [6] it was 45.5%. Also, the growth was -18.6% (active) in assay [7]; 28.5% in assay [8]; 32.4% in [9]; 35.2% in [10]; 39.6% in [11]; -30.6% (active) in assay [12]. In addition, the growth was 27.2% in [13], 18.3% in assay [17], 29% in [14] and 36.2% in assay [16].

In the case of `O=C(Nc1ccc(F)cc1F)c1cc(Cl)ccc1O`, the growth in [1] was 1.46% (active); in assay [2] it was 10.6%; in assay [3] it was 15.3%; in [4] it was 16.6%; in [5], -11.2% (active); in assay [6], 19.3%. For the same molecule, the growth in assay [8] is 9.26% (active); in assay [9] it was 7.62% (active); in assay [10], -12.4% (active); in [12], 4.56% (active); in assay [13], 14.5%; in assay [17], 3.22% (active). Also, the values for the growth in assay [14], in [15] and in assay [16] were 8.39% (active), 23.1% and 5.33% (active), respectively.

For the molecule `Clc1ccc(Nc2scc3[n+]2CCC3)cc1`, the growth is 98.5% in [1]; 103% in [2]; 96.5% in [3]; 88.9% in [4]; 97.7% in assay [5]; 101% in assay [7]. Also, the growth in [8] is 100%; in assay [9] it was 96.8%; in assay [10], 89.7%; in [11] it was 99.2%; in assay [12], 97.7%; in assay [13], 96.9%. In addition, the growth is 89.6% in [17], 96.2% in [14] and 97.8% in assay [16].
